# Records with an inconclusive call do not appear. Entries that show only a call come without a potency. Unmarked numbers belong to inactive results. Calls of active or inactive are those of the source. Calls follow the shape of the dose curve; as a rule, active = well fitted inhibition curve with a large enough effect; inconclusive = small, poorly fitted or top-dose-only effect; inactive = no such curve, though single readings can be large or run the other way. Where a SMILES comes first, the peptide text is derived from it. [ ]: non-standard residue; d: D form. ξ: configuration not given here. ξTyr(βOH) = NC(C(=O)O)C(O)c1ccc(O)cc1
# Tests used:
# [1] = test system: Zika virus NS2B-NS3 protease (unlinked complex); assay: Primary screen GU Rhodamine qHTS for Zika virus inhibitors: Unlinked NS2B-NS3 protease assay (AID 1347159); also: nearly all actives have a fitted effect of over 60% in size
# Method in brief: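 Percent inhibition derives from the 15-min fluorescence change (ex 480, em 540 nm), normalized to no-enzyme and no-inhibitor wells. Reactions contained 25 nM NS2B-NS3 complex and 1.5 microM substrate in 10 mM Tris-HCl pH 8.0.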
# [2] = test system: Zika virus NS2B-NS3 protease (linked construct); assay: Primary screen NINDS Rhodamine qHTS for Zika virus inhibitors (AID 1347160); also: nearly all actives have a fitted effect of over 55% in size
# Method in brief: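 In 10 mM Tris-HCl pH 8.0 containing 0.01% Tween 20, linked NS2B-NS3 protease (25 nM final) is exposed to test compounds for 15 min. Cleavage of 1.5 microM Rhodamine110 substrate is tracked by fluorescence over 15 min.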
# Potency is read from the fitted curve at half-maximal effect.
Compound,Potency [1],Potency [2],"activity change, negative = inhibition [1]"
CCC1=C(C)C(=O)C(C)CC12C(=O)CCC2C(=O)O (centres undefined),inactive,inactive,–
CC(=O)OC[C@]12[C@@H](OC(=O)c3ccoc3)C[C@@H]3[C@@H](OC(C)=O)[C@]1(OC3(C)C)[C@@](C)(O)C[C@H](OC(=O)c1ccoc1)[C@@H]2OC(=O)c1ccoc1,inactive,inactive,–
CC(=O)OCC(Cc1ccccc1)NC(=O)C(Cc1ccccc1)NC(=O)c1ccccc1 (centres undefined),inactive,inactive,–
C[C@@H]1C(=O)O[C@H](C)[C@H]1C[C@@H](O)[C@](C)(O)[C@H]1CC[C@@]2(O)C3=CC(=O)[C@@H]4C[C@@H](O)[C@@H](O)C[C@]4(C)C3CC[C@]12C (some centres undefined),inactive,inactive,–
Cc1ccc(C)c(S(=O)(=O)n2cnc3ccccc32)c1,inactive,inactive,–
COC(=O)c1cc(OC)cc(OC)c1C(=O)c1c(OC)cc2c(c1O)C1CCC(O)C(C)(O2)O1 (centres undefined),inactive,inactive,–
COc1cc([C@@H](O[C@@H]2O[C@H](CO)[C@@H](O)[C@H](O)[C@H]2O)[C@@H]2CO[C@H](c3ccc(O)c(OC)c3)[C@H]2CO)ccc1O,inactive,inactive,–
CC(=O)NC1C(OC2CCC3(C)C(CCC4(C)C3CC=C3C5CC(C)(C)CCC5(C(=O)O)C(O)CC34C)C2(C)C)OC(CO)C(O)C1O (centres undefined),inactive,inactive,–
CC(C)(O)c1ccc2c(c1)C(=O)C[C@H]1[C@](C)(C(=O)O)CCC[C@]21C,inactive,inactive,–
C=CC1(C)CC=C2C(CCC3C(C)(C(=O)O)CCCC23C)C1 (centres undefined),5.62 µM (active),14.1 µM (active),–
CC(=O)OCC1OC(OC2COC(OC3COC(OC4C(OC5C(CO)OC(OC6CCC7(C)C(CCC8(C)C7CC=C7C9CC(C)(C)CCC9(C(=O)OC9OC(CO)C(O)C(O)C9OC9OCC(OC%10OCC(O)(CO)C%10O)C(O)C9O)C(O)CC78C)C6(C)C)C(O)C5O)OCC(O)C4O)C(O)C3O)C(O)C2O)C(OC(=O)/C=C/c2ccccc2)C(O)C1OC(C)=O (centres undefined),–,inactive,8.67% [at 19.1 µM]
CC1(C)CC[C@]2(C(=O)O[C@@H]3O[C@H](CO)[C@@H](O)[C@H](O)[C@H]3O)CC[C@]3(C)C(=CCC4[C@@]5(C)CC[C@H](O[C@H]6O[C@H](CO)[C@@H](O)[C@H](O[C@@H]7O[C@H](CO)[C@@H](O)[C@H](O)[C@H]7O)[C@H]6O)C(C)(C)C5CC[C@]43C)[C@@H]2C1 (some centres undefined),inactive,inactive,–
CN1CCN(C2=Nc3ccccc3Nc3ccc(O)cc32)CC1,inactive,inactive,–
CC1C(=O)OCC2=CC[N+]3([O-])CCC(OC(=O)C(C)(O)C1(C)O)C23 (centres undefined),inactive,inactive,–
CCCCC(=O)N1c2ccccc2NC2=C(C(=O)CCC2)C1c1ccccc1Cl (centres undefined),inactive,inactive,–
COC(=O)C1=CO[C@@H](O[C@@H]2O[C@H](CO)[C@@H](O)[C@H](O)[C@H]2O)[C@@H]2[C@@H](CO)[C@@H](O)C(O)[C@H]12 (some centres undefined),inactive,inactive,–
COC(=O)C1=CO[C@@H](O[C@@H]2O[C@H](CO)[C@@H](O)[C@H](O)[C@H]2O)[C@@H]2[C@@H](C)[C@@H](OC(=O)/C=C/c3ccccc3)[C@@H](O)[C@H]12,inactive,inactive,–
C[C@@H]1[C@H](O)[C@@H]2OC(=O)C3=C2[C@H](CCC3)[C@@]12C[C@@H](c1ccoc1)OC2=O,inactive,inactive,–
CC(O)C1NC(=O)C2CCCN2C1=O (centres undefined),inactive,inactive,–
O=C(O)CCc1c(C(=O)O)[nH]c2cc(Cl)cc(Cl)c12,inactive,inactive,–
C=C1C(OC(C)=O)CCC2(C)CC3(O)OC(=O)C(C)=C3CC12 (centres undefined),inactive,inactive,–
CCC1OC(=O)C(C)CC(C)C(=O)/C(C)=C/C(C)C(=O)/C=C/C1(C)O (centres undefined),inactive,inactive,–
CC(C)=CC[C@H]1O[C@]2(O)C([C@H]3CCC4[C@@]5(C)CC[C@H](O[C@@H]6O[C@H](CO)[C@H](O)[C@H](O[C@@H]7O[C@H](CO)[C@@H](O)[C@H](O)[C@H]7O)[C@H]6O[C@@H]6O[C@@H](C)[C@H](O)[C@@H](O)[C@H]6O)C(C)(C)C5CC[C@@]4(C)[C@]3(C)[C@H]2O)[C@@]1(C)O (some centres undefined),inactive,inactive,–
C=C1CC[C@@]2(OC1)O[C@H]1CC3C4CC=C5C[C@@H](O[C@@H]6O[C@@H](C)[C@H](O)[C@@H](O)[C@H]6O)C[C@@H](O[C@@H]6O[C@H](C)[C@H](O)[C@H](O)[C@H]6O[C@@H]6O[C@@H](C)[C@H](O)[C@@H](O)[C@H]6O)[C@]5(C)C4CC[C@]3(C)[C@H]1[C@@H]2C (some centres undefined),inactive,inactive,–
COC(=O)[C@H](O)[C@H]1C(C)(C)[C@H](OC(C)=O)[C@@]2(O)C(=O)[C@]1(C)C1CC[C@]3(C)C(CC(=O)O[C@H]3c3ccoc3)[C@]13O[C@@H]32 (some centres undefined),inactive,inactive,–
CC(=O)O[C@@H]1[C@H](O[C@@H]2OC[C@](O)(CO)[C@H]2O)[C@@H](O[C@@H]2O[C@@H](C)[C@H](O)[C@@H](O[C@@H]3O[C@H](CO)[C@@H](O)[C@H](O)[C@H]3O)[C@H]2O)[C@H](OC(=O)[C@]23CCC(C)(C)C[C@H]2C2=CCC4[C@@]5(C)C[C@H](O)[C@H](O[C@@H]6O[C@H](C(=O)O)[C@@H](O)[C@H](O)[C@H]6O)[C@@](C)(C(=O)O)C5CC[C@@]4(C)[C@]2(C)CC3)O[C@@H]1C (some centres undefined),–,inactive,2.67% [at 19.1 µM]

Compound,Potency [1],Potency [2],"activity change, negative = inhibition [1]"
C/C=C1/CC2C(=O)Nc3cc(O)c(OC)cc3C(=O)N2C1 (centres undefined),inactive,inactive,–
COc1ccc(CCC(=O)c2c(O)cc(O[C@@H]3O[C@H](CO)[C@@H](O)[C@H](O)[C@H]3O[C@@H]3O[C@@H](C)[C@H](O)[C@@H](O)[C@H]3O)cc2O)cc1O,inactive,inactive,–
C[C@H]1CC(=O)C2=C(C1)C(O)C(O)[C@@]1(O)[C@H]2C(=O)c2cccc(O)c2[C@@H]1O (some centres undefined),inactive,inactive,–
COC(=O)c1ccc(OC)cc1O[C@@H]1O[C@H](CO[C@@H]2OC[C@@H](O)[C@H](O)[C@H]2O)[C@@H](O)[C@H](O)[C@H]1O,inactive,inactive,–
CC(=O)NC1CC(=O)C23C(=O)NC(Cc4c[nH]c5ccccc45)C2C(C)=C(C)C(O)C3/C=C/CC(C)/C=C(/C)C(O)C1O (centres undefined),inactive,inactive,–
CSC(=O)OCC1=C[C@@H]2OC(=O)C3=CO[C@@H](O[C@@H]4O[C@H](CO)[C@@H](O)[C@H](O)[C@H]4O)[C@H]1[C@@H]32,inactive,inactive,–
CC1(C)C[C@@H]2[C@H](C1)[C@@]1(C)C[C@]13C(O)OC[C@]3(O)[C@H]2O (some centres undefined),inactive,inactive,–
Nc1ncnc2c1C(=O)N(c1ccc(C3CCC(CC(=O)O)CC3)cc1)CCO2 (centres undefined),inactive,inactive,–
CC(=O)C1CCC(=O)N1Cc1ccccc1 (centres undefined),inactive,inactive,–
CC1=CC[C@@]2(C)CC[C@@](O)(C(C)C)[C@@H]2[C@@H](O)C1,inactive,inactive,–
COc1cc(/C=C/C(=O)O)ccc1O[C@@H]1O[C@H](CO)[C@@H](O)[C@H](O)[C@H]1O[C@@H]1OC[C@](O)(CO)[C@H]1O,inactive,inactive,–
O=C(NCCN1CCCC1)c1cc(-c2ccc(CN3CCOCC3)cc2)nc2ccc(F)cc12,inactive,inactive,–
CC(C)C1NC(=O)CNC(=O)C2CCCN2C(=O)C(Cc2c[nH]c3ccccc23)NC(=O)CNC(=O)C(C(O)c2ccc(O)cc2)NC(=O)CNC1=O (centres undefined) (cyclo(G[ξTyr(βOH)]GWPGV); configuration not given here),inactive,inactive,–
CC1(C)CC[C@]2(C(=O)O)CC[C@]3(C)C(=CCC4[C@@]5(C)C[C@H](O)[C@H](O[C@@H]6O[C@H](CO)[C@@H](O)[C@H](O)[C@H]6O)[C@@](C)(CO)C5[C@H](O)C[C@]43C)[C@@H]2C1 (some centres undefined),inactive,inactive,–
CC(C)(C)NS(=O)(=O)c1ccc(-c2ccc3[nH]nc(N)c3c2)cc1,inactive,inactive,–
COc1ccc(CCC(=O)O)c(O[C@@H]2O[C@H](CO)[C@@H](O)[C@H](O)[C@H]2O)c1,inactive,inactive,–
C[C@@]12CC3(S(=O)(=O)O)OC(O1)[C@]1(COC(=O)c4ccccc4)[C@H]3C[C@]21O[C@@H]1O[C@H](CO)[C@@H](O)[C@H](O)[C@H]1O,inactive,inactive,–
COc1cc(O)c2c(c1)C1(OC2=O)C(C)=CC(=O)C1O (centres undefined),inactive,inactive,–
C[C@H](O)C(O)(C(=O)OCc1ccccc1NC(=O)CCC(N)C(=O)O)[C@H](C)O (some centres undefined),inactive,inactive,–
Cc1ccc(-c2c(-c3nn(C)c4ncnc(N5CCC(N6CCCCC6)C5)c34)cnn2C)cc1 (centres undefined),inactive,inactive,–
C/C=C(\C)C(=O)OC1C2(O)CC3=C4CC(=O)OC(c5ccoc5)C4(C)CCC3C(C)(C2=O)C(C(OC(C)=O)C(=O)OC)C1(C)C (centres undefined),inactive,inactive,–
CC1(C)OC(=O)CC(O)C2(C)C1CC(=O)C1(C)C2C(O)CC2(C)C(c3ccoc3)OC(=O)C3OC321 (centres undefined),inactive,inactive,–
CC1(C)OC(=O)C=C[C@@]2(C)C1CC(=O)[C@]1(C)C2CC[C@@]2(C)[C@H](c3ccoc3)OC(=O)[C@H]3O[C@]321 (some centres undefined),inactive,inactive,–
C=C[C@]1(C)C[C@@H](OC(=O)CSC2C[C@H]3CC[C@@H](C2)N3C)[C@]2(C)[C@H](C)CC[C@]3(CCC(=O)[C@H]32)[C@@H](C)[C@@H]1O (some centres undefined),inactive,inactive,–
CC1(C)C2CC[C@@]34CC(CC[C@H]3[C@]2(C)CC[C@@H]1O[C@@H]1O[C@H](CO)[C@@H](O)[C@H](O)[C@H]1O)[C@](C)(O)C4 (some centres undefined),inactive,inactive,–
C=C1C[C@]23C[C@H]1CC[C@H]2[C@]1(C)CC[C@H](O)[C@@](C)(C(=O)O)[C@H]1[C@@H]3C(=O)O,inactive,inactive,–

# From PubChem BioAssay (NCATS)
